Laboratory results: PubChem BioAssay AID527 (NMMLSC, 2006)
About 65 (0.3%) of roughly 24,000 compounds were called active. The sample holds actives, similar compounds and a random draw of the others, so the mix is not that of the screen.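 Rule for the calls: active = share of bacteria positive for the green fluorescent reporter and its mean brightness both inhibited by 50% or more; inactive = the rest, inconclusive results apart.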

Assay: blockers of AIP-driven agr signalling in S. aureus – RNAIII-GFP reporter, flow cytometry, primary screen (AID 527);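 note: 0% = AIP-stimulated control and 100% = unstimulated bacteria without AIP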
Details: S. aureus RN6390 RNAIII-GFP reporter, AIP-induced, flow cytometry 3 h, at 2 µM, stronger effect = higher value
[1] = measured here: inhibition of GFP MFI

| SMILES | inhibition | inhibition [1] [%] |
| --- | --- | --- |
| CCOc1cc(C(=O)Nc2ncccn2)cc(OCC)c1OCC | -0.2% (inactive) | 0.7 |
| Cc1ccc(NC(=O)CSc2nnc(-c3cnccn3)n2Cc2ccco2)cc1C | -0.7% (inactive) | -6.3 |
| CCOC(=O)CSc1nnc(CNC(=O)c2cccs2)n1-c1cc(OC)ccc1OC | 1.2% (inactive) | 29.5 |
| O=C(CN1C(=O)CCS(=O)(=O)c2ccccc21)NCc1ccc(F)cc1 | -1.6% (inactive) | -8.2 |
| COc1ccc(-n2ncc3c(N4CCCc5ccccc54)ncnc32)cc1 | -3.1% (inactive) | -2.2 |
| CCn1cc(C(=O)NCC2CCCO2)c(=O)c2cc(S(=O)(=O)N3CCCCC3)ccc21 (centres undefined) | -8.4% (inactive) | -14.4 |
| CC(=O)c1cccc(S(=O)(=O)N2CCC(n3nnc4cc(F)ccc43)CC2)c1 | -1.4% (inactive) | -26.3 |
| Cc1c(NC(=O)C(C)OC(=O)c2cc3c4ccccc4n(C)c3s2)c(=O)n(-c2ccccc2)n1C (centres undefined) | 0.6% (inactive) | 3.3 |
| CCCCC(CC)C(=O)Nc1ccc(Cl)cn1 (centres undefined) | 0.6% (inactive) | 18.7 |
| COc1ccc(N2C(=O)c3cccc4cccc(c34)C2=O)nn1 | -1.1% (inactive) | -16.4 |
| CC(c1ccco1)N(C(=O)c1ccc(S(=O)(=O)N2CCCCC2)cc1)c1ccccn1 (centres undefined) | -0.6% (inactive) | 4.5 |
| Cc1nnc(SCCCn2c(N3CCCCC3)nc3c2c(=O)[nH]c(=O)n3C)s1 | 2.3% (inactive) | 8.9 |
| COc1ccccc1N1CCN(c2nc3ccccc3n3nnnc23)CC1 | -2.2% (inactive) | -4.7 |
| Cc1nc2nc[nH]n2c(=O)c1NC(=O)c1cccc(OCC(C)C)c1 | -5.4% (inactive) | -8.1 |
| Cc1ccc(-c2nc(CS(=O)CC(=O)N3CCN(c4ncccn4)CC3)c(C)o2)cc1 (centres undefined) | -2.1% (inactive) | -1.4 |
| CCCCC(=O)Nc1cc(C)c2c(=O)oc3ccccc3c2n1 | 43.3% (inactive) | 69.9 |
| CS(=O)(=O)N(Cc1nc2sc3c(c2c(=O)[nH]1)CCCC3)C1CCCCC1 | 0.3% (inactive) | -0.2 |
| CCOc1ccc(-c2cn(S(=O)(=O)c3cccc4nsnc34)nc2N)cc1 | 2.7% (inactive) | 26.8 |
| COCCCNC(=O)CSc1nc2ccc(N3CCOCC3)cc2c(=O)n1CCc1ccccc1 | 10.2% (inactive) | 33.4 |
| CC(C)(C)n1nc2c(c1NC(=O)c1ccc(S(=O)(=O)N3CCCC3)cc1)CS(=O)C2 (centres undefined) | -6.3% (inactive) | -9.9 |
| CC1CCCCC1NC(=O)CCS(=O)(=O)c1cccc2nonc12 (centres undefined) | 4% (inactive) | 22.1 |

| SMILES | inhibition | inhibition [1] [%] |
| --- | --- | --- |
| O=C(CN1CCN(C(=O)c2ccco2)CC1)Nc1ccc2c(c1)OCO2 | 0.1% (inactive) | 18.6 |
| O=C(O)Cc1ccc(-c2ccccc2)cc1 | -0.8% (inactive) | 3.1 |
| CCOc1cc(/C=N/n2cnnc2)c(Br)cc1O | -1.6% (inactive) | -8.8 |
| Cc1nc(NC(=O)CCC(=O)O)sc1C(=O)N(C)C | -4.1% (inactive) | -15.4 |
| COc1ccc(OC)c(C2N(c3ccccn3)C(=O)C3CCCN32)c1 (centres undefined) | -2.2% (inactive) | -7.1 |
| CCn1cc(C(=O)N2CC=C(c3ccccc3)CC2)c(=O)c2ccc(C)nc21 | 17.2% (inactive) | 30.6 |
| COc1cc2[nH]c(=S)n(Cc3ccc(C)o3)c(=O)c2cc1OC | 2% (inactive) | 9.8 |
| Cc1cc(Nc2cccc(C)c2C)n2ncnc2n1 | 0% (inactive) | 1.4 |
| COc1ccc(Cl)cc1S(=O)(=O)N1CCN(CC(=O)C(C)(C)C)CC1 | -2.8% (inactive) | -8.9 |
| CCOc1ccccc1-n1c(SCC(=O)NCc2ccco2)nnc1-c1ccncc1 | -4.3% (inactive) | -22.1 |
| CCOc1ccc(NC(=O)CC2NCCNC2=O)cc1 (centres undefined) | 0.5% (inactive) | 16.7 |
| CCc1nnc(NC(=O)c2ccc(S(=O)(=O)NC3CCCCC3)cc2)s1 | 0.3% (inactive) | 4.5 |
| COc1cccc(C(CC(=O)NCCN2CCOCC2)NS(=O)(=O)c2ccc(C)cc2)c1OC (centres undefined) | -5% (inactive) | -11.5 |
| CCS(=O)(=O)N1CCCC(C(=O)NCCCN(C)Cc2ccccc2)C1 (centres undefined) | -4.7% (inactive) | -9.5 |
| CCC(=O)c1ccc(OCC(O)CN2C(=O)NC(C)(C)C2=O)cc1 (centres undefined) | -0.8% (inactive) | -2.7 |
| COc1ccc(C2/C(=C(/O)c3ccc(OC(C)C)cc3)C(=O)C(=O)N2CCCN2CCOCC2)cc1 (centres undefined) | 7.5% (inactive) | 17.8 |
| O=C(CSc1nnc(-c2c[nH]c3ccccc23)n1-c1ccc(F)cc1)NCc1ccco1 | -0.1% (inactive) | 3.9 |
| COc1ccc(N2CCN(CCNC(=O)CCN3C(=O)COc4ccccc43)CC2)cc1 | -0.3% (inactive) | 5.4 |
| CCN(CC)C(=O)CCC(=O)Nc1ccc(C(=O)OC)cc1 | 0.7% (inactive) | 0 |
| O=C(c1ccccc1)c1ccc2nc(N3CCCCC3)c3nncn3c2c1 | -1.8% (inactive) | -34.9 |
| Cc1ccc(S(=O)(=O)N2C3C=CC(C3)C2C(=O)O)cc1 (centres undefined) | -5.7% (inactive) | -28.5 |

| SMILES | inhibition | inhibition [1] [%] |
| --- | --- | --- |
| COCCCNC(=O)c1ccc2c(c1)ncn2-c1ccccc1OC | -3.4% (inactive) | -5.1 |
| CCOC(=O)N1CCN(C(=O)c2ccc3nc4cc(Cl)ccc4c(=O)n3c2)CC1 | 0.6% (inactive) | 4.6 |
| Cc1cc(=O)n2nc(N3CCCC3C(=O)NCCCN3CC(C)CC(C)C3)sc2n1 (centres undefined) | 2.5% (inactive) | 17.6 |
| Cc1ccccc1CN1CCN(C(=O)c2cccc(F)c2)CC1 | -0.2% (inactive) | -10.6 |
| Cc1cc(C)c2c(n1)nn1c(N3CCOCC3)cc(C)nc21 | -1.1% (inactive) | 1.4 |
| Cc1ccc(S(=O)(=O)NCC(=O)N(CC(=O)NC2CCCCC2)Cc2ccco2)cc1 | 1% (inactive) | 1.8 |
| COc1ccc(C2OC(=O)CC2C(=O)NC(C)C)cc1 (centres undefined) | -1% (inactive) | -15.8 |
| CC(C)N1C(=O)C2C(C(=O)NC3CCCCC3)C3C=CC2(O3)C1C(=O)NC1CCCC1 (centres undefined) | -2.6% (inactive) | -16.1 |
| Cc1cc(Cl)c(S(=O)(=O)Nc2ccc3c(c2)OCCO3)cc1OCC(N)=O | -0.7% (inactive) | -17.3 |
| Cc1noc(COc2ccccc2OCC(O)CNC(C)(C)C)n1 (centres undefined) | -0.1% (inactive) | 0.9 |
| Cc1ccc(C)c(N2CCN(C(=O)CCCCn3c(=O)[nH]c4ccccc4c3=O)CC2)c1 | 71.2% (active) | 71.1 |
| Cc1ccc(C)c(N2CCN(C(=O)CCc3nc4ccccc4[nH]3)CC2)c1 | 5.3% (inactive) | 36.1 |
| O=C(NCc1ccco1)C1CCCN(S(=O)(=O)c2cnc[nH]2)C1 (centres undefined) | 3.6% (inactive) | 9.1 |
| CNC(=O)NCCN1CCCC1=O | 7.2% (inactive) | 22.5 |
| CN(C)/C=C1\C=C(c2ccccc2)OC1=O | 0.4% (inactive) | 1.9 |
| CCN(c1ccc2c(c1)OCO2)S(=O)(=O)c1cc(Br)cc2c1N(C(=O)C1CC1)CC2 | -0.3% (inactive) | 5.6 |
| CCOC(=O)c1cc(NC(=O)SCC(=O)O)c(C)nc1C | -1.6% (inactive) | -14.7 |
| O=C(CC(NCCN1CCOCC1)C(=O)O)Nc1cccc(Cl)c1 (centres undefined) | -0.4% (inactive) | 7.8 |
| Cn1c(C(=O)NCCN2CCc3ccccc3C2)cc2c(=O)[nH]c3ccccc3c21 | -1.3% (inactive) | -0.4 |
| COc1ccccc1C(=O)N1CCN=C1SCc1cccnc1 | -1.3% (inactive) | -5.4 |
| CCOC(=O)N1CCN(C(=O)c2cnc3n(c2=O)CCS3)CC1 | -0.4% (inactive) | 7.7 |

| SMILES | inhibition | inhibition [1] [%] |
| --- | --- | --- |
| CN1CCN(S(=O)(=O)c2ccc3[nH]cc(C(=O)O)c(=O)c3c2)CC1 | -2.2% (inactive) | -22.7 |
| CCC(=O)N1CCN=C1SCc1ccc(F)cc1 | 1.7% (inactive) | 7.4 |
| O=C(NC1=NCCS1)[C@H](Cc1ccccc1)N1C(=O)c2ccccc2C1=O | -2% (inactive) | -7.9 |
| Cc1ccc(C(c2sc3nc(C)nn3c2O)N2CCN(c3ccc(F)cc3)CC2)cc1 (centres undefined) | 1.8% (inactive) | -4.2 |
| COc1ccc(N2CCN(C(=O)CNC(=O)c3ccc(C(C)(C)C)cc3)CC2)cc1 | -5.2% (inactive) | -22.7 |
| Cn1c(=O)[nH]c(=O)c2c1nc(NCCCn1ccnc1)n2Cc1cccc(Br)c1 | -0.5% (inactive) | -1.6 |
| O=C(CC(NS(=O)(=O)c1ccc(Cl)cc1)c1ccco1)NC1CCCC1 (centres undefined) | 7.7% (inactive) | 13.1 |
| O=C(CCS(=O)(=O)Cc1ccccc1F)NCCCN1CCCCC1 | -1.8% (inactive) | -2.4 |
| CC(=O)NCC(=O)N(C)C(C(=O)Nc1ccc2c(c1)OCCO2)c1ccccc1 (centres undefined) | 0.7% (inactive) | 7.7 |
| CCOC(=O)C1CCN(C(=O)C2CCN(S(=O)(=O)c3c(C)noc3C)CC2)CC1 | -1.5% (inactive) | -40 |
| NC(=O)C1(N2CCCCC2)CCN(C(=O)c2ccc(C#Cc3ccccc3)o2)CC1 | 14.7% (inactive) | 41.9 |
| Cc1cccc(C)c1NC(=O)N1CC=C(n2c(=O)[nH]c3ccccc32)CC1 | 8.3% (inactive) | 17.1 |
| O=C(NCc1ccc2c(c1)OCO2)C1CCCN(S(=O)(=O)c2cccs2)C1 (centres undefined) | 16.2% (inactive) | 44.2 |
| COC(=O)c1cc(C(=O)OC)cc(N2C(=O)CC(N3CCN(c4ccccc4)CC3)C2=O)c1 (centres undefined) | 5.6% (inactive) | 38.5 |
| COc1ccc(CC(=O)Nc2ccc(-c3nnc(-c4ccc(C)cc4)o3)cc2)cc1 | 7.6% (inactive) | 35.1 |
| COCCNC(=S)c1ccc(OC)cc1 | -3.4% (inactive) | -6.1 |
| Cc1ccccc1S(=O)(=O)Cc1ccc(C(=O)NCCN2CCCCC2C)o1 (centres undefined) | 1.5% (inactive) | -6.9 |
| CC1CN(C(=O)c2ccc3c(c2)OCO3)OC(c2ccccc2)O1 (centres undefined) | 6% (inactive) | 10.1 |
| CCOC(=O)N1CCC(NC(=O)c2ccc3nc(N4CCOCC4)sc3c2)CC1 | -5.4% (inactive) | -36.9 |
